# Test results reported in PubChem BioAssay (NCI).
# Compounds without any hit were thinned out: in the full panel of roughly 83,000, 20% have a hit.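 Compound tested at a single concentration for 48 hours in 96-well plates; a percent growth value below 10 was scored as active.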 A number with no mark means an inactive call. Active and inactive are the calls of the source.
# Key:
# Experiment in all cases: NCI-60 one-dose screen, 48 h (100 = growth as untreated, 0 = no growth, -100 = all killed)
# Conditions in all cases: 10 µM unless noted
# NCI-H23 lung = system: NCI-H23 lung
# NCI-H322M lung = system: NCI-H322M lung
# HOP-62 NSCLC = system: HOP-62 NSCLC
# NCI-H460 lung = system: NCI-H460 lung
# HOP-92 NSCLC = system: HOP-92 NSCLC
# NCI-H522 lung = system: NCI-H522 lung
# A549/ATCC NSCLC = system: A549/ATCC NSCLC
# 786-0 renal = system: 786-0 renal
# COLO 205 colon = system: COLO 205 colon
# DU-145 prostate = system: DU-145 prostate
# K-562 leukemia = system: K-562 leukemia
# MALME-3M melanoma = system: MALME-3M melanoma
# MDA-MB-231 breast = system: MDA-MB-231 breast
# RXF 393 renal = system: RXF 393 renal
# SF-268 CNS = system: SF-268 CNS
# SF-295 CNS = system: SF-295 CNS
# SF-539 CNS = system: SF-539 CNS
# UACC-257 melanoma = system: UACC-257 melanoma
# M14 melanoma = system: M14 melanoma
SMILES,growth (NCI-H23 lung),growth (NCI-H322M lung),growth (HOP-62 NSCLC),growth (NCI-H460 lung),growth (HOP-92 NSCLC),growth (NCI-H522 lung),growth (A549/ATCC NSCLC),growth (786-0 renal),growth (COLO 205 colon),growth (DU-145 prostate),growth (K-562 leukemia),growth (MALME-3M melanoma),growth (MDA-MB-231 breast),growth (RXF 393 renal),growth (SF-268 CNS),growth (SF-295 CNS),growth (SF-539 CNS),growth (UACC-257 melanoma),growth (M14 melanoma)
Cn1c(NCCc2ccc(O)c(O)c2)nc2c1c(=O)n(Cc1ccc(Cl)c(Cl)c1)c(=O)n2C,91.5%,82.1%,104%,88.2%,45.3%,-28.7% (active),80.3%,83%,57.4%,74.5%,79.6%,75.7%,69.5%,72%,64.8%,97.3%,75.6%,84.6%,85.6%
CC[C@@H](C(=O)[C@@H](C)[C@@H](O)[C@H](C)[C@@H]1O[C@@H]([C@@H](CC)C(=O)O)CC[C@@H]1C)[C@H]1OC2(C=C[C@@H](O)[C@]3(CC[C@@](C)([C@H]4CC[C@](O)(CC)[C@H](C)O4)O3)O2)[C@H](C)C[C@@H]1C (stereo partly specified),4.65% (active),24.2%,39.3%,10%,-14.8% (active),-54.6% (active),11.9%,3.62% (active),17.1%,45.8%,-33.8% (active),-90.7% (active),-39% (active),-32.6% (active),27.4%,1.38% (active),-28.1% (active),7.26% (active),-86.7% (active)
COc1cc(/C=C/C(=O)c2cccnc2Nc2ccc(F)cc2)cc(OC)c1OC,40.2%,103%,43.6%,–,37.7%,29.7%,32.9%,70.3%,83.9%,0.388% (active),–,94.2%,37.9%,22.6%,21.6%,57.6%,56.1%,31.9%,70%
FC(F)(F)c1[nH]ncc1-c1nc2ccc3n[nH]c(C#Cc4cccnc4)c3c2c2c1CCCC2,34.1%,32.8%,36%,19.1%,71.6%,28.7%,27%,30.7%,33.4%,45.1%,44.6%,22.8%,51.7%,21.4%,49.6%,42.7%,19.6%,57.7%,27.2%
COc1ccc(C(=O)COc2ccc(/C=C3\Oc4ccc(OC)cc4C3=O)cc2)cc1,100%,100%,115%,124%,63.4%,-29.6% (active),105%,114%,128%,116%,16.8%,102%,89.7%,110%,121%,81.9%,104%,94%,110%
COc1cccc(C2=NN3C(C2)c2cc(Br)cc(OC)c2OC32CCN(Cc3ccccc3)CC2)c1 (stereo unspecified),95.7%,103%,105%,101%,111%,96.2%,102%,104%,107%,105%,105%,99.7%,109%,115%,94.5%,101%,105%,104%,107%
O=C1c2cc3c(cc2-c2c1c1ccc(F)cc1c(=O)n2CCCNCCO)OCO3,-57.3% (active),-33.3% (active),-48.9% (active),-36.8% (active),2.28% (active),-53.9% (active),-74.4% (active),-84.8% (active),-66.5% (active),-68.5% (active),-55.7% (active),-72.2% (active),-70% (active),-92.4% (active),-54.6% (active),-14.3% (active),-86.4% (active),-28% (active),-39.7% (active)
